High-throughput results as filed in PubChem BioAssay.
HIF-2a block: inhibitors of HIF-2a; 786-0 RCC cells HIF-2a reporter, luciferase luminescence, overnight; AID 624352; hit rate 0.72% among 360,000; inhibition, % at 18.8 µM;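 active = inhibition of the luminescence signal of 40% or more relative to plate controls, in a single-dose primary screen at 18.75 µM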
LGR2 inh: inhibitors of bursicon-induced Drosophila LGR2 receptor cAMP signaling. HEK293 LGR2, CRE-luciferase, bursicon-stimulated, 4 h. inhibition, % at 9.99 µM. hit rate 0.35% among 380,000. AID 720647;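 active = drop in luminescence signal, shown as inhibition above about 50% in the replicate tests, limit read from the data, passing the limit was not always enough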;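 also: agonist challenge used bursicon conditioned medium at about half maximal strength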
TWEAK-Fn14 inh: blocks TWEAK-Fn14 interaction in a reporter cell assay. TWEAK-stimulated Fn14 reporter cells, luciferase luminescence, 8 h. inhibition, % at 10 µM. hit rate 2% among 360,000. AID 1159606; in the data active = inhibition above about 50%
iPSC survival up: enhancers of human iPSC single-cell survival | hit rate 0.044% among 360,000 | hiPSC single-cell survival, ATPlite luminescence; 100% = ROCK inhibitor wells, 0% = DMSO | AID 602274 | survival enhancement, % at 20 µM; in the data active = survival enhancement above about 18%;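 also: cells exposed to compounds for 16 hours before the ATP read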
CF NFkB block: cystic fibrosis NF-kB activation inhibition; AID 588850; KKLEB NF-kB-GFP reporter, PAF-induced, GFP fluorescence overnight; hit rate 0.86% among 360,000; inhibition, % at 5 µM;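 active = at least 50% inhibition at 5 µM, scaled per plate between neutral and stimulator controls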;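 also: PAF is a Pseudomonas aeruginosa culture filtrate used as stimulus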
KKLEB tox: CF airway cell cytotoxicity counter-screen; KKLEB CF airway cells viability, ATPlite luminescence, overnight; active compounds read low; cells stimulated with P. aeruginosa culture filtrate; hit rate 0.36% among 360,000; AID 602141; activity change (cytotoxicity), % at 5 µM;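 active = corrected activity change at or below -50% at 5 µM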
Numbers stand for hits; – = inactive; · = no result given. Sampled rows, rich in hits. Any-hit rate of the full collection: about 2.3%.

SMILES	HIF-2a block	LGR2 inh	TWEAK-Fn14 inh	iPSC survival up	CF NFkB block	KKLEB tox
O=C(Cc1ccccn1)N1CC2(C1)[C@H](c1ccccc1)[C@H](CO)N2Cc1ccccn1	·	–	·	·	·	·
O=C(c1ccc(Cl)cc1)C12CN3CN(CN(C3)C1)C2	–	·	63	–	–	–
O=C1NC(=O)C(=Cc2ccc(-c3ccc(F)cc3O)o2)C(=O)N1	48	–	–	–	–	–
CNC(=O)Oc1cccc(-c2cn3cc(Cl)ccc3n2)c1	–	82	–	–	–	–
O=C(Cc1ccccn1)N1CCCCN2[C@H](CO)[C@@H](c3ccc(C#Cc4ccccc4)cc3)[C@H]2C1	·	–	·	·	·	·
COc1cc(C2c3cc4c(cc3CC3COC(=O)C32)OCO4)cc(OC)c1OC (configuration not stated)	–	–	–	–	–	–
OCC1OC(n2cnc3cc(Cl)c(Cl)cc32)C(O)C1O (configuration not stated)	–	–	–	–	–	–
C[C@@H]1CN([C@@H](C)CO)C(=O)c2c(c3ccccc3n2C)-c2ccccc2CO[C@H]1CN(C)C(=O)Oc1ccccc1	·	–	·	·	·	·
COc1ccc(C#Cc2ccc([C@@H]3[C@H](CO)N4CCCCN(C(=O)Cc5ccncc5)C[C@@H]34)cc2)cc1	·	–	·	·	·	·
O=C1NC(=O)C(=Cc2ccc(-c3ccc(Cl)cc3)o2)C(=O)N1	–	·	80	–	–	–
COc1ccc(CC2C(=O)NC(C)C(=O)N(C)C3C(=O)N(C)C(Cc4ccc(O)c(c4)Oc4ccc(cc4)C3O)C(=O)NC(C)C(=O)NC(C)C(=O)N2C)cc1 (configuration not stated)	87	99	102	–	82	–
COc1ccc(C(c2nnnn2Cc2ccccc2)N2CCC(n3c(=O)[nH]c4ccccc43)CC2)cc1 (configuration not stated)	–	–	–	–	85	-96
O=C(Cc1ccccc1)N1CCCCN2[C@@H](CO)[C@@H](c3ccc(-c4ccccc4)cc3)[C@@H]2C1	·	–	·	·	·	·
C[C@]12CC[C@@H]3c4ccc(O)c(O)c4CC[C@H]3[C@@H]1CC[C@@H]2O	–	–	55	–	–	–
C=C1C(=O)O[C@H]2[C@H]1[C@H](OC(=O)CC(=O)O[C@@H]1C[C@@H](C)[C@@H]3C=CC(=O)[C@@]3(C)[C@H]3OC(=O)C(=C)[C@H]13)C[C@@H](C)[C@H]1C=CC(=O)[C@]12C	–	–	–	–	–	–
COc1cccc(-c2ccc([C@H]3[C@H](CO)N4CCCCN(C(=O)Cc5ccncc5)C[C@@H]34)cc2)c1	·	–	·	·	·	·
Cc1nc2cc(OC(=O)N(C)Cc3cccc(-c4ccncc4)c3)ccc2s1	–	·	93	–	·	·
CCCN1[C@@H]2c3cccc(=O)n3C[C@H]1[C@H](CO)[C@H]2C(=O)N(C)C	·	–	·	·	·	·
COC(=O)[C@H]1[C@H](CO)[C@H]2Cn3c(ccc(C4=CCCC4)c3=O)[C@@H]1N2C(=O)C1CCCCC1	·	–	·	·	·	·
CCCCn1c(=O)c(C(=O)NCc2ccncc2)c(O)c2ccccc21	–	·	56	–	–	–
CN(Cc1cccc(-c2ccncc2)c1)C(=O)Oc1ccccc1Cl	–	·	75	–	·	·
O=C(Cc1ccccn1)N1CCCCN2[C@@H](CO)[C@H](c3ccc(-c4ccccc4)cc3)[C@@H]2C1	·	–	·	·	·	·
CC(=O)OC1CC(OC2C(O)CC(OC3C(O)CC(OC4CCC5(C)C(CCC6C5CC(O)C5(C)C(C7=CC(=O)OC7)CCC65O)C4)OC3C)OC2C)OC(C)C1OC1OC(CO)C(O)C(O)C1O (configuration not stated)	87	88	78	–	86	–
N#CC(C#N)=C(C#N)c1ccc(Nc2ccccc2)cc1	–	–	–	–	52.7	–
O=c1[nH]c2ccccc2n1C1CCN(C(c2nnnn2Cc2ccccc2)C2CC2)CC1 (configuration not stated)	–	–	–	–	86	-79
SMILES	HIF-2a block	LGR2 inh	TWEAK-Fn14 inh	iPSC survival up	CF NFkB block	KKLEB tox
CCC(COC(=O)NC)NC(=O)Oc1cccc(C)c1 (configuration not stated)	–	–	–	–	–	–
N#Cc1cccc(-c2ccc([C@H]3[C@H]4CN(C(=O)Cc5cccnc5)CCCCN4[C@H]3CO)cc2)c1	·	–	·	·	·	·
Cc1cc(OCC(=O)N2CCC(C(N)=O)CC2)c2c3c(c(=O)oc2c1)CCCC3	–	·	91	–	–	–
CCCCCn1c(=O)c(C(=O)Nc2ccccc2S(N)(=O)=O)c(O)c2ccccc21	–	–	59	–	–	–
CC(C)(C)n1nnnc1C(CCc1ccccc1)N1CCC(n2c(=O)[nH]c3ccccc32)CC1 (configuration not stated)	–	–	–	–	–	–
COC(=O)[C@H]1[C@H](CO)[C@H]2Cn3c(ccc(-c4ccc(F)cc4)c3=O)[C@@H]1N2C(C)=O	·	–	·	·	·	·
CC(=O)OC1CC2OC3C=C(C)CCC3(C)C1(C)C21CO1 (configuration not stated)	72	104	98	–	93	–
COC1C(O)C(C)OC(OC2CCC3(C)C(CCC4C3C(O)CC3(C)C(C5=CC(=O)OC5)CCC43O)C2)C1O (configuration not stated)	74	90	86	–	86	–
CNC(=O)Oc1ccc(-c2cn3cc(C)ccc3n2)cc1	–	·	64	–	–	–
COc1ccc(C#Cc2ccc([C@@H]3[C@H](CO)N4CCCCN(C(=O)Cc5cccnc5)C[C@@H]34)cc2)cc1	·	–	·	·	·	·
COc1ccc(C#Cc2ccc([C@@H]3[C@@H](CO)N4CCCCN(C(=O)Cc5cccnc5)C[C@H]34)cc2)cc1	·	–	·	·	·	·
CN(C)CC#Cc1ccc([C@@H]2[C@H]3CN(C(=O)Cc4ccccn4)CCCCN3[C@H]2CO)cc1	·	–	·	·	·	·
CC1(C)C[C@H]2C=C(C=O)[C@]3(C=O)C[C@]3(C)[C@H]2C1	–	·	83.8	–	77.4	–
C[C@H]1CCC[C@H](O)CCCCCc2cc(O)cc(O)c2C(=O)O1	–	–	–	–	–	–
O=c1[nH]c2ccccc2n1C1CCN(C(c2ccccc2OC(F)(F)F)c2nnnn2Cc2ccccc2)CC1 (configuration not stated)	–	61	61	–	82	-54
COC(=O)[C@H]1[C@H](CO)[C@H]2Cn3c(ccc(-c4ccccc4)c3=O)[C@@H]1N2CC1CCCCC1	·	–	·	·	·	·
CCCNC(=O)c1c(N)n(Cc2ccc3c(c2)OCO3)c2nc3ccccc3nc12	–	·	–	–	51	-64
COC1CC2C=C(C)C=CC=CC(=O)NC(c3ccccc3)CC=CCCC(O)CC(=O)C2=C1O (configuration not stated)	77	–	60	–	91	-85
N#Cc1ccc(-c2ccc([C@@H]3[C@H]4CN(C(=O)Cc5ccccc5)CCCCN4[C@H]3CO)cc2)cc1	·	–	·	·	·	·
CN(Cc1cccc(-c2ccncc2)c1)C(=O)Oc1ccccc1Cc1ccccc1	–	·	93	–	·	·
